Compound activity: PubChem BioAssay, National Center for Advancing Translational Sciences (NCATS)
Eya2 inh: blocks the phosphatase activity of human Eya2. O00167. recombinant Eya2, OMFP fluorescence dephosphorylation (OMFP is methylfluorescein phosphate). Potency, µM (doses to about 76.9 µM), usual class: inhibitors. actives 0.006% (n = 330,000)
Target sequence (O00167 whole entry, looked up): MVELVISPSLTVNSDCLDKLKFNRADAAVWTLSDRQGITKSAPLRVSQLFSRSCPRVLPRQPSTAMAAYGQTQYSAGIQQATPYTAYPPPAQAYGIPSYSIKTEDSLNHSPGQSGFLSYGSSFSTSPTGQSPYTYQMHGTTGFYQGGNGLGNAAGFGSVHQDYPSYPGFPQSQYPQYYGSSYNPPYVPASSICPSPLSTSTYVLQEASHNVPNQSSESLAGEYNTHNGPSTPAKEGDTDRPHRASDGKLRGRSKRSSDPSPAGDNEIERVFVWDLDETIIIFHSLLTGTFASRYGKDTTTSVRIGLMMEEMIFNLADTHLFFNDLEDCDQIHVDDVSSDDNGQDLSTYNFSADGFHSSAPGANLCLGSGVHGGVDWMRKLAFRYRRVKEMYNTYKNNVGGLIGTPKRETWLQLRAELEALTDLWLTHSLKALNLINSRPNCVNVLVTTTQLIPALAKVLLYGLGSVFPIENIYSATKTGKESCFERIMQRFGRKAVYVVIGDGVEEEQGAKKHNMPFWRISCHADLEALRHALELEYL
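Eya2 (0.2 uM) preincubated 10 min at ambient with compound, then OMFP substrate added at 50 uM; 10 min reaction in 50 mM HEPES pH 7.5, 50 mM NaCl, 5 uM MgCl2, 0.05% BSA, 1 mM DTT. Fluorescence read at Ex 485/Em 525 nm.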
Mito fusion yeast: inhibitors of mitochondrial division or activators of mitochondrial fusion; S. cerevisiae fusion-defective mutant growth rescue, CellTiterGlo 48 h; Potency, µM (top dose mostly 46.1 µM), usual class: activators; actives 0.23% (n = 320,000); AID 485298; further: nearly all actives have a fitted effect of over 45% in size
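Compounds are tested for their ability to restore growth of mitochondrial fusion-defective yeast strains at non-permissive 37C in YPEG medium over 48 hours. Viability is quantified by luciferase luminescence.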
N370S GC: inhibits or activates N370S mutant glucocerebrosidase; Potency, µM (highest dose often 59.4 µM), actives largely listed as inhibitors; AID 2101; N370S GC spleen homogenate, 4MU-glucoside fluorescence; actives 0.092% (n = 330,000)
AT treatment: candidate therapy for ataxia-telangiectasia | F2112 A-T fibroblasts, KAP-1 phosphorylation AlphaLISA; neocarzinostatin DNA damage 30 min before lysis | Potency, µM (series often up to 57.5 µM), most hits filed as activators | actives 0.19% (n = 320,000) | AID 485349; further: nearly all actives have a fitted effect of over 45% in size
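hTERT-immortalized A-T patient fibroblasts (F2112), 500 cells/well in OPTI-MEM, 1% FBS, got compounds for 60 min, then NCS for 30 min at 37C. Lysates were then assayed for phospho-KAP-1 by AlphaLISA (anti-pKAP1 donor, anti-KAP1 acceptor beads), 6 hr at 25C.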
A number is an active result; . = inactive; ? = inconclusive; / = no result given; [ ] = another dose, or the depositor's remark. Hits are enriched below; roughly 0.47% of the tested compounds scored in any of these assays. The call rests on the fitted dose curve; in most records, active means well fitted curve in the direction sought with a large enough effect; inconclusive means small, poorly fitted or top-dose-only effect, or another doubt; inactive means no such curve, though single readings can be large; an effect the other way counts as inactive or inconclusive.

SMILES	Eya2 inh	Mito fusion yeast	N370S GC	AT treatment
Clc1ccc(COC(Cn2ccnc2)c2ccc(Cl)cc2Cl)cc1 (stereo not given)	.	3.2µM	?	.
COc1cc(CCN)ccc1O	.	.	.	.
C=C(C)[C@H]1Cc2c(ccc3c2O[C@@H]2COc4cc(OC)c(OC)cc4[C@@H]2C3=O)O1	.	18µM	.	/
CC1(C)C[C@H]2C=C(C=O)[C@]3(C=O)C[C@]3(C)[C@H]2C1	.	.	.	3.5µM
Nc1ccccc1	/	/	.	/
Cc1nn(C)c(C)c1/C=C1/CC2C3CC=C4CC(O)CCC4(C)C3CCC2(C)C1=O (stereo not given)	.	16µM	.	.
COc1ccccc1N1CCN(Cc2ccc(Br)s2)CC1	.	.	.	.
COc1ccc2nc(NC3=NCCN3)sc2c1	.	?	.	.
CCC(C)(C)n1nnnc1C(c1cccs1)N1CC=C(c2ccc(F)cc2)CC1 (stereo not given)	.	10µM	.[2.35 µM]	.
CC(C)c1ccc(-n2c(O)c(C=NC(CCS(C)=O)C(=O)O)c(=O)[nH]c2=S)cc1 (stereo not given)	.	.	.	7.9µM
COC(=O)C1C2c3ccccc3OC1(C)N=c1s/c(=C/c3cnn(C)c3)c(=O)n12 (stereo not given)	.	13µM	.	.
O=P(Oc1ccccc1)(Oc1ccccc1)N1CCN(c2ccc(F)cc2)CC1	.	.	.	.
CN1C[C@H](C(=O)N[C@]2(C)O[C@@]3(O)[C@@H]4CCCN4C(=O)[C@H](Cc4ccccc4)N3C2=O)C=C2c3cccc4[nH]cc(c34)C[C@H]21	/	/	.	/
Cc1oc(-c2ccccc2)nc1CN1C(=O)CN=C(c2ccccc2)c2ccccc21	.	13µM	?	.
